Activity (protection/inhibition) data for 3 molecules are collected here from PubChem BioAssay AID651871 (Sanford-Burnham Center for Chemical Genomics, 2012).

Where “and” joins values, the source holds several entries; their conditions need not be identical. Equal entries are not always repeated.

This assay deals with H9c2. In words: cardiomyocyte survival under oxidative or metabolic stress – cell-based, panel, H9c2 and HL-1, ATP luminescence, set 2, SAR follow-up (AID 651871).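 Note: cells exposed to stressor for 2 h before ATP readout; reference of the scale not given here.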 The settings on record: H9c2/HL-1 cardiomyocytes, 2-deoxyglucose stress, with 2-deoxyglucose; run 8, at 79 µM (top of the series).
For the molecule `COc1ccc2nc(-c3cc(OC)c(OC)c(OC)c3)cc(C(=O)NCC(=O)Nc3ccc(C(C)=O)cc3)c2c1`, the activity (protection/inhibition) was 83.5%.
For the molecule `COc1ccc2c(c1OC)C(=O)N1c3ccccc3C(=O)N(Cc3cccc(Cl)c3Cl)C21` (stereo not drawn), the activity (protection/inhibition) was 89.8% and 74.3% and -3.43%.
`CCOC(=O)c1cccc(NC(=O)CNC(=O)c2cc(-c3cc(OC)c(OC)c(OC)c3)nc3ccccc23)c1`: the activity (protection/inhibition) is 92.9%.
